# NPSR antag: antagonists of human neuropeptide S receptor cAMP signaling. 1% of 220,000 active. AID 1461. Potency, µM (highest dose often 38.3 µM), for inactives: at the highest dose activity change, negative = inhibition, hits mostly inhibitors. Q6W5P4. CHO-NPSR cells, cAMP TR-FRET, antagonist mode; active = well fitted curve in the direction sought with a large enough effect; inconclusive = small, poorly fitted or top-dose-only effect, or another doubt; inactive = no such curve, though single readings can be large; an effect the other way counts as inactive or inconclusive; also: potency is read from the fitted curve at half-maximal effect; nearly all actives have a fitted effect of over 50% in size
# PNC assembly inh: perinucleolar compartment assembly inhibition. PC3M PTB-GFP, PNC prevalence imaging, 16 h; hits give low values. activity change (PNC), negative = inhibition, % at 10 µM. 3.1% of 140,000 active. AID 2417;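 active = readout at or below -70, meaning at least 70% loss of cells showing the perinucleolar compartment, a nuclear body marking cancer cells; inconclusive = readout between -30 and a set limit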;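 also: plate controls were DMSO wells for no effect and camptothecin positive control wells for full effect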
#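 Read-out is percentage of cells bearing a perinucleolar compartment, from automated 20x imaging of fixed, Hoechst-stained PC3M PTB-GFP cells. Cells were seeded 4 h, then exposed 16 h to compound (23 nl of library stock) in duplicate plates.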
# IMPase cell inh: cell-permeable inhibitors of inositol monophosphatase (IMPase); P97697; CHO-M1 cells, IP1 accumulation, HTRF TR-FRET ratio; inhibition (IP1 accumulation), % at 46.1 µM; 120,000 tested, under 10 active; AID 901; active = well fitted curve in the direction sought with a large enough effect in the signal ratio, not every such curve was filed as active; inconclusive = small, poorly fitted or top-dose-only effect, or a change in a side signal; inactive = no such curve, though single readings can be large or run the other way; the % refers to the signal ratio;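 also: cells stimulated with carbachol in lithium chloride buffer; plate controls were DMSO basal wells for no effect and reference inhibitor wells for full effect; higher means more IMPase inhibition seen as more IP1 and lower FRET ratio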
#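 Elevated IP1 in lysates lowers TR-FRET signal (665/620 ratio and 620 channel reported). Cells were CHO-M1, given carbachol (50 uM as added) plus 50mM LiCl, pH 7.4, 30 min, 37C; compounds titrated up to 46 uM; AC50 by Hill equation.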
# ALDH1A1 inh: inhibitors of human aldehyde dehydrogenase 1A1 | P00352 | Purified ALDH1A1, NADH fluorescence, propionaldehyde substrate | Potency, µM (highest dose often 75.3 µM), without a hit: top-dose activity, negative = inhibition, usual class: inhibitors | 7.3% of 220,000 active | AID 1030;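 also: potency is read from the fitted curve at half-maximal effect; plate controls were no enzyme wells and a reference inhibitor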
# Target sequence (P00352 whole entry, looked up): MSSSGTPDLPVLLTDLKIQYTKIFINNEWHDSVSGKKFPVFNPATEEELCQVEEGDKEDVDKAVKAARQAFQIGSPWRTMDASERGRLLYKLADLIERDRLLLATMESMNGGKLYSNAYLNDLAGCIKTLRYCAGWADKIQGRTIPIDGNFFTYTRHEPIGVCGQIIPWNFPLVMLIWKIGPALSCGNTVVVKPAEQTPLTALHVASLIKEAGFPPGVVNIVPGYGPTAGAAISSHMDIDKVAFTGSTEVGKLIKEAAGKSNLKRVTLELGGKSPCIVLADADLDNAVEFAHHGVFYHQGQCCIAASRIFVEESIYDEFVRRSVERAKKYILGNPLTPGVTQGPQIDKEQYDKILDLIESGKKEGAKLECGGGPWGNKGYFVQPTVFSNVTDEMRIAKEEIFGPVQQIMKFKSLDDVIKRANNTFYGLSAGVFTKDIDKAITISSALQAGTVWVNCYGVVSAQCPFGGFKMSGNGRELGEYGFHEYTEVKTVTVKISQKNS
# HPGD inh: inhibitors of human 15-hydroxyprostaglandin dehydrogenase (HPGD) | purified HPGD, NADH fluorescence kinetic, PGE2 substrate | P15428 | Potency, µM, inactives show at the top dose activity change, negative = inhibition, hits mostly inhibitors | 4.3% of 150,000 active | AID 894; also: potency is read from the fitted curve at half-maximal effect
# Target sequence (P15428 whole entry, looked up): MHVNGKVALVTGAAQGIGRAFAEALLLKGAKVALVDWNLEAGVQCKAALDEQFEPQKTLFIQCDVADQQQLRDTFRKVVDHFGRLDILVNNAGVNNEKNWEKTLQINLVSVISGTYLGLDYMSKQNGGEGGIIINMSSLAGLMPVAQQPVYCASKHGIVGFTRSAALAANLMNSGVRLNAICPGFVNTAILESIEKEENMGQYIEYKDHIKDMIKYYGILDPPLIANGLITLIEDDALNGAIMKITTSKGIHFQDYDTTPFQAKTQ
#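 NADH formation kinetics: reaction with 30 uM PGE2 and 1 mM NAD+ (final), 20 nM enzyme, Tris-HCl pH 8 with Tween 20, after 15 min compound preincubation at room temperature. Fluorescence change, last versus first of five reads.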
# IMPase Li cell: membrane-permeable IMPase blocker, potentiated with lithium. CHO-M1 cells, IP1 TR-FRET (IP-One), carbachol + lithium. Potency, µM (top dose mostly 59.4 µM), without a hit: top-dose activity, negative = IMPase inhibition, hits mostly inhibitors. AID 1457. 0.35% of 210,000 active; active = well fitted curve in the direction sought with a large enough effect; inconclusive = small, poorly fitted or top-dose-only effect, or another doubt; inactive = no such curve, though single readings can be large; an effect the other way counts as inactive or inconclusive;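 also: IP1 builds up when IMPase is blocked and the TR-FRET signal falls; potency is read from the fitted curve at half-maximal effect; plate controls were basal vehicle for no effect and high inhibitor control for full effect; nearly all actives have a fitted effect of over 50% in size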
#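 CHO cells stably expressing M1 receptor (2000/well) were cultured 16–30 h, then exposed to compounds with a small lithium addition for 30 min at 37C. IP1 was measured by TR-FRET competition; AC50 from Hill fits.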
# Starred values were filed as active, the others as inactive; ? = inconclusive; . = not tested or not shown; ! = not confirmed by another sample; [ ] = dose if it differs, or a comment. The list is not random: actives were taken first. Their share in the collection is about 11%. Unless noted, calls follow the shape of the dose curve; as a rule, active = well fitted inhibition curve with a large enough effect (not every such curve was filed as active); inconclusive = small, poorly fitted or top-dose-only effect, or another doubt; inactive = no such curve, though single readings can be large or run the other way. Unless noted, % is scaled to controls: 0 for no effect and ±100 for the full control effect.
SMILES,NPSR antag,PNC assembly inh,IMPase cell inh,ALDH1A1 inh,HPGD inh,IMPase Li cell
Cn1c(=O)c2c(nc(SCc3cccnc3)n2Cc2ccccc2)n(C)c1=O,-14%[46.1 µM],-14,6,22µM*,-22%,3%[38.3 µM]
O=C(CN1CCN(c2ncccn2)CC1)N1CCCc2c1c(=O)oc1ccc(O)cc21,-12%[46.1 µM],13,15,0.79µM*,-11%,12%
CCn1nnnc1SCC(=O)NCc1ccc2c(c1)OCO2,1%[46.1 µM],3,-4,-9%,-11%,-1%
CC1=C(C)C(c2ccccc2)NC(=S)N1 (configuration not stated),13%,37,.,13µM*,-14%,3%
Cc1cc(C)c2c(-n3cccc3)c(C(=O)O)sc2n1,-9%[46.1 µM],31,5,22µM*,-21%,-3%[38.3 µM]
COc1ccc(N2CCN(Cc3nc4ccccc4c(=O)[nH]3)CC2)cc1,-19%[46.1 µM],-7,-2,-13%,-12%,27%[38.3 µM]
CN1CCN(Cn2cc(/C=C/C(=O)c3ccccc3)c3ccccc32)CC1,-17%[46.1 µM],5,5,-8%,?,15%[38.3 µM]
CCOC(=O)C1CCCN(C(=O)c2ccc(OC)c([N+](=O)[O-])c2)C1 (configuration not stated),11%,-95*,.,4.5µM*,-5%,13%
C=CCN1C(=O)C(O)(CC(=O)c2ccco2)c2cc(Br)ccc21 (configuration not stated),11%,.,.,7.9µM*,.,1%
COc1cccc(N=Cc2c(O)n(-c3cccc(C)n3)c(=O)c3ccccc23)c1,-24%[46.1 µM],16,9,?,-30%,11%[38.3 µM]
COc1c(Cl)ccc(Cl)c1C(=O)OCC(=O)O,2%[46.1 µM],24,15,22µM*,-11%,9%[38.3 µM]
c1ccc(CNc2cc(-c3cccnc3)ncn2)cc1,.,.,.,?,.,-3%
CC(=O)Nc1ccc(S(=O)(=O)N2CCN(Cc3ccccn3)CC2)cc1,6%[46.1 µM],-27,3,?,-2%,21%[38.3 µM]
CC1Cc2ccccc2N1C(=O)CN1CCC(n2nnc3cc(C(F)(F)F)ccc32)CC1 (configuration not stated),?,-28,18,11µM*,?,34%[38.3 µM]
Cc1c(C(=O)N2CCCCC2)sc(NC(=O)C(C)C)c1C#N,3%[46.1 µM],22,-9,3%,13µM*,2%[38.3 µM]
CC(=O)Nc1cccc(/C(C)=N/NC(=O)c2ccc(Cl)cc2Cl)c1,4%,.,.,3%,.,10%
Nc1cc(=O)[nH]c(SCC(=O)Nc2cc(Cl)ccc2Cl)n1,-12%,.,.,.,.,.
O=C(NCc1cccnc1)c1ccc(COc2cccc3ccccc23)o1,-11%[46.1 µM],4,?,?,-28%,5%[38.3 µM]
CCOc1cc(-c2noc(-c3cccnc3)n2)ccc1OC,-17%[46.1 µM],?,-1,10%,-1%,3%[38.3 µM]
Nc1nnc(SCc2cn3cc(Cl)ccc3n2)s1,12%,.,.,7%,.,5%
COc1ccc(NC2=NCC(=O)N2c2ccccc2F)c(OC)c1,1%[7.67 µM],-28,3,8%,-4%,-7%[38.3 µM]
CCCCCc1c(C)nc(SCC(=O)O)[nH]c1=O,-2%[46.1 µM],?,-7,0%,-16%,3%
CCc1nnc(NC(=O)CSc2nc(-c3ccccc3)cc(-c3ccc(F)cc3)c2C#N)s1,10µM*,24,-6,-19%,-19%,10µM*
O=C(Nc1ccc(N2CCOCC2)cc1)c1ccc2nc(-c3ccco3)c(-c3ccco3)nc2c1,-5%[46.1 µM],-20,13,3%,-9%,-5%
CCCCn1c(NCc2ccc(N(C)C)cc2)nc2ccccc21,58%,.,?,14µM*,.,.
SMILES,NPSR antag,PNC assembly inh,IMPase cell inh,ALDH1A1 inh,HPGD inh,IMPase Li cell
Cc1ccc(-c2cc(C(=O)Nc3cc(C)ccc3C)[nH]n2)c(O)c1,-3%,-84*,0,-1%,-13%,1%
c1ccc(COC2CCCN(Cc3nc(Cc4ccccc4)no3)C2)cc1 (configuration not stated),18%,.,.,14µM*,.,27%
COc1ccc2nc(NS(=O)(=O)c3ccc(NC(C)=O)cc3)sc2c1,-1%[46.1 µM],0,-3,-8%,28µM*,-11%[38.3 µM]
c1csc(-c2nn3c(Cn4cnc5ccccc54)nnc3s2)c1,-11%[46.1 µM],?,0,?,?,19%[38.3 µM]
O=C(CSc1nnc(-c2cccnc2)n1-c1ccc(SC(F)F)cc1)N1CCCc2ccccc21,-30%,28,.,20µM*,-2%,10%
CCOC(=O)N1CCN(CCC(=O)c2ccc(OC)cc2)CC1,-9%,.,.,0.71µM*,.,11%
OCCC1CN(Cc2ccc3nonc3c2)CCN1Cc1ccsc1 (configuration not stated),6%,.,.,19µM*,.,12%
Cc1ccc(S(=O)(=O)Nc2cc(C(=O)NCCN3CCCC3)ccc2N2CCCCC2)cc1,?,-18,11,?,-31%,-2%[38.3 µM]
O=c1[nH]n(-c2cccc3cccnc23)c(=O)c2ccccc12,-7%[46.1 µM],-4,0,1%,25µM*,-2%[38.3 µM]
COc1ccc(CCNC(=O)c2ccc(CS(=O)(=O)c3ccc(Cl)cc3)o2)cc1OC,-8%[46.1 µM],61,5,-3%,-10%,11%[38.3 µM]
O=C(CSc1nnc2ccccn12)Nc1ncc(Cl)cc1Cl,-16%[46.1 µM],-7,-7,8%,-6%,2%[38.3 µM]
CCCCCCCNC1=CC(=O)CC(c2ccco2)C1 (configuration not stated),7%[46.1 µM],1,5[0.0738 µM],25µM*,-9%,-1%
CCCCCCCc1ccc(C2NC(=S)NC3=C2C(=O)c2ccccc23)cc1 (configuration not stated),5%,.,.,.,.,.
O=C(COc1ccc(/C=N/NC(=O)c2ccccc2O)cc1)Nc1ccccc1,-24%,.,.,?,.,33%
O=C(NCc1ccccc1)C1=C[C@@H](c2ccc(Br)cc2)C[C@@H](OCCCCO)O1,?,.,.,25µM*,.,4%
CCCc1cc(C(=O)OC)c(NC(=O)c2cc(C)on2)s1,-13%,-87*,-10,9%,-24%,17%
CC1=NN(c2nc(-c3ccc(F)cc3)cs2)C(=O)C1,-4%[46.1 µM],22,4,1%,-5%,-3%[38.3 µM]
O=C(NC1CCN(C(=O)N2c3ccccc3Sc3ccccc32)CC1)c1ccccc1F,?,-9,-1,11µM*,-10%,4%[38.3 µM]
COc1ccc(CN(C(=O)c2nsc(Cl)c2Cl)C(C(=O)NC2CCCCC2)c2ccc(OC)cc2)cc1 (configuration not stated),?,53,4,7.1µM*,-15%,8%[38.3 µM]
CCCOc1ccccc1-c1nc2n[nH]nc2c(=O)[nH]1,-9%[46.1 µM],.,3,20µM*!,8.9µM*,5%
CC(C)c1ccc(-c2nc(N3CCCCC3)[nH]c(=O)c2C#N)cc1,0%[46.1 µM],-24,6,5%,-21%,-3%
CN1/C(=C\C(=O)CSc2nnc(NCc3ccccc3)s2)C(C)(C)c2ccccc21,-3%,28,.,-8%,-21%,4%
S=c1[nH]c2cc(Cl)ccc2s1,-5%[46.1 µM],47,5,2.8µM*,28µM*,5%[38.3 µM]

# Source: PubChem BioAssay (National Center for Advancing Translational Sciences (NCATS))
